Assay results reported in PubChem BioAssay AID463173 (ICCB-Longwood Screening Facility, Harvard Medical School, 2010).
Among all 52,000 compounds or so, about 4,300 (8.3%) were called active. No stated cut-off is given here; in the data, active means survival mostly below about 52% (no sharp cut-off); inactive means mostly above about 56%. Only a selection was taken, and actives are over-represented in it overall.

tested on: DeltatarO mutant; experiment: growth inhibition of S. aureus wild type versus tarO mutant, primary screen, teichoic acid synthesis inhibitors, RN4220, OD600 (AID 463173); conditions: OD600, 18 h, hits give low values, screened at 18.75 µg/mL (by protocol)

| Compound | survival |
| --- | --- |
| COc1ccc(OC)c(C2c3c(oc4ccc(C)cc4c3=O)C(=O)N2CCCN(C)C)c1 (centres undefined) | 73% (inactive) |
| O=C(CSCc1ccccc1Cl)N1CCN(c2ccc(Cl)cc2)CC1 | 92% (inactive) |
| CCn1cc(/C=C(\NC(=O)c2ccc(OC)cc2)C(=O)NCCCn2ccnc2)c2ccccc21 | 108% (inactive) |
| Fc1ccc(CNCc2ccccc2)cc1 | 99% (inactive) |
| COc1cc2c(cc1OC)C(COc1ccc(F)cc1)N(C(=O)c1ccc(S(=O)(=O)N3CCCC3)cc1)CC2 (centres undefined) | 81% (inactive) |
| COc1ccccc1-c1noc(-c2ccc(NCc3ccccc3)c([N+](=O)[O-])c2)n1 | 35% (active) |
| O=C(CCS(=O)(=O)c1nc(-c2cccs2)cc(C(F)(F)F)n1)Nc1ccc(F)c(Cl)c1 | 67% (inactive) |
| Cc1ncc(COC(=O)C(C)C)c2cc(C(=O)Nc3ccccc3C(F)(F)F)c(=O)oc12 | 134% (inactive) |
| COc1ccccc1OC(C)C(=O)Nc1cccc(-c2nc3ccccc3o2)c1 (centres undefined) | 18% (active) |
| CCOC(=O)Nc1ccc(C(=O)OC)cc1 | 75% (inactive) |
| CC1=C(C(=O)Nc2ccc(C)cc2C)C(c2ccc([N+](=O)[O-])cc2)n2ncc(C(=O)Nc3ccc(F)cc3)c2N1 (centres undefined) | 101% (inactive) |
| CCCN1C(=O)C(O)(CC(=O)c2ccc(OC)c(OC)c2)c2ccccc21 (centres undefined) | 146% (inactive) |
| Cc1ccc(-n2nc(C)c3c(C(F)(F)F)cc(-c4cccnc4)nc32)cc1Cl | 53% (inactive) |
| Cc1ccc(NC(=O)c2nc(S(C)(=O)=O)ncc2N(Cc2ccco2)Cc2ccco2)cc1C | 50% (inactive) |
| COc1cccc(Nc2nc3ccccc3c3nncn23)c1 | 89% (inactive) |
| CC(C)OCCCNC(=O)c1c2c(nc3ccccc13)C(=O)N(C1CCCCC1)C2 | 25% (active) |
| Cn1nc(-c2ccccc2)c(-c2ccccc2)c(C(=O)Nc2ccc(S(N)(=O)=O)cc2)c1=O | 49% (active) |
| Cc1ccc(OC(=O)c2ccco2)cc1C | 61% (inactive) |
| Fc1ccc(F)c(Nc2c3c(nc4ccc(Cl)cc24)CCC3)c1 | -18% (active) |
| CC1CCN(C(=O)Cn2cc(SCC(=O)Nc3ccccc3)c3ccccc32)CC1 | 67% (inactive) |
| Cc1coc2cc3oc(=O)c(CCC(=O)NCc4ccccc4Cl)c(C)c3cc12 | 66% (inactive) |
| COC(=O)N1N=C(c2ccccc2)CC1(O)C(F)(F)F (centres undefined) | 85% (inactive) |
| Cn1c(=O)nc2n(-c3ccc(Br)cc3)c3cccc(Cl)c3cc-2c1=O | 80% (inactive) |

| Compound | survival |
| --- | --- |
| O=S(=O)(Nc1ccc2oc3c(c2c1)CCCC3)c1cc(Cl)ccc1Cl | 33% (active) |
| O=C(NC1CC(=O)N(c2ccc(F)cc2)C1)c1ccc2c(c1)OCO2 (centres undefined) | 75% (inactive) |
| O=c1[nH]c2ccc(N=Cc3ccccc3C(F)(F)F)cc2[nH]1 | 71% (active) |
| Cc1ccc2oc(C(=O)Nc3c(C(=O)Nc4cccc(Cl)c4)oc4ccccc34)cc(=O)c2c1 | 67% (inactive) |
| CC(=O)c1ccc(N2C(=O)N(CC(=O)c3ccc(F)cc3)c3ccccc3S2(=O)=O)cc1 | 102% (inactive) |
| CCCCOC(=O)CSc1ncnc2sc3c(c12)CCC(C)C3 (centres undefined) | 17% (active) |
| CCN1C(=O)CC(C(=O)Nc2ccc(OC)cc2)SC1=Nc1ccc(C)c(C)c1 (centres undefined) | 50% (inactive) |
| COc1ccc(-c2c(C)nn3c(C(F)(F)F)cc(-c4ccccc4)nc23)cc1OC | 57% (inactive) |
| CCc1ccc(C(=O)CSc2nc(-c3ccccc3)nc3c2CCCC3)cc1 | 60% (inactive) |
| Cc1ccc(-n2c(SCc3nc(-c4ccc(Cl)cc4)no3)nnc2-c2ccncc2)cc1 | 37% (active) |
| O=C(NCc1ccccc1Cl)c1ccc2nc(Cc3ccccc3)oc2c1 | 60% (inactive) |
| Cn1c(=O)c2sccc2n2c(CCCC(=O)Nc3ccc(Oc4ccccc4)cc3)nnc12 | 53% (inactive) |
| Cn1c(SCc2ccccc2)nnc1C1CCCN1CC(=O)N1CCN(c2ccc(F)cc2)CC1 (centres undefined) | 70% (inactive) |
| O=C1N/C(=N/N=C\c2ccco2)SC1Cc1cccc(C(F)(F)F)c1 (centres undefined) | 56% (inactive) |
| NS(=O)(=O)c1ccc(CCNc2ncnc3c2cnn3-c2cccc(Cl)c2)cc1 | 93% (inactive) |
| Cc1ccc(C)c(NC(=O)Cn2cnc3c(oc4ccccc43)c2=O)c1 | 82% (inactive) |
| O=C(Nc1ccccc1F)c1nc(S(=O)(=O)Cc2ccccc2F)ncc1Cl | -4% (active) |
| O=C(CSc1nc2c([nH]c3ccccc32)c(=O)n1-c1ccc(F)cc1)NC1CCCCC1 | 83% (inactive) |
| COc1ccc(NC(=O)Cn2cc(C(=O)C3CCCCC3)c3ccccc32)cc1 | 71% (inactive) |
| COc1cc(NC(=O)CCc2c(C)nn(-c3ccc(N4CCCCC4)nn3)c2C)cc(OC)c1OC | 95% (inactive) |
| CCC(C)NC(=O)c1cc2cc(S(=O)(=O)N3CCCCC3)ccc2n1C (centres undefined) | 55% (inactive) |
| CCN1CCC(N(Cc2cccc(OC)c2)C(=O)Nc2ccc(C)cc2Cl)CC1 | 66% (inactive) |
| CCOc1ccc(-c2nnc(SCC(=O)NCc3ccccc3)nc2-c2ccc(OCC)c(OC)c2)cc1OC | 80% (inactive) |

| Compound | survival |
| --- | --- |
| COc1ccc(-c2nn(-c3ccc(C)cc3)c3c2cnc2ccc(C)cc23)cc1OC | 76% (inactive) |
| Cc1cc2nc(-c3ccc(OCc4ccccc4Cl)cc3)cc(C(F)(F)F)n2n1 | 25% (active) |
| CC(C)CNS(=O)(=O)c1ccc(N2CCCCS2(=O)=O)cc1 | 82% (inactive) |
| CCOc1ccccc1CNC(=O)CN1C(=O)C2CCCCN2c2ccc(C(=O)N(C)C)cc21 (centres undefined) | 120% (inactive) |
| Cc1oc2c(cc(NS(=O)(=O)c3ccc(F)cc3)c3ccccc32)c1C(=O)OCc1ccccc1 | 54% (inactive) |
| Cc1ccc(-n2c(=O)c3c(cnn3C)n(CC(=O)Nc3cccc(C)c3)c2=O)cc1 | 64% (inactive) |
| Cc1ccc(CCNC(=O)c2ccc3c(=O)n(-c4ccccc4)c(=O)[nH]c3c2)cc1 | 86% (inactive) |
| CCOc1ccc(NC(=O)CC2C(=O)N(c3cccc(C)c3)C(=O)N2Cc2cccs2)cc1 (centres undefined) | 89% (inactive) |
| COc1cc(OC)c(Nc2c3c(nc4nc(-c5cccs5)nn24)CCCC3)cc1Cl | 89% (inactive) |
| Cc1ccc(N2CCN(C(=O)c3cc(S(=O)(=O)N4CCCCC4)c[nH]3)CC2)c(C)c1 | 102% (inactive) |
| O=S(=O)(c1ccc2nc(Nc3cccc(F)c3)ccc2c1)N1CCCC1 | 72% (inactive) |
| Cc1nc2ccccn2c(=O)c1NC(=O)c1ccc(F)c(F)c1 | 99% (inactive) |
| Cc1cccc(N2CCN(C(=O)CN3C(=O)COc4ccc(S(=O)(=O)N5CCCC5)cc43)CC2C)c1 (centres undefined) | 77% (inactive) |
| Cc1ccc(-c2csc(/C(C#N)=C/c3ccccc3Cl)n2)cc1 | 21% (active) |
| CC(C(=O)c1ccccc1)C1(O)C(=O)Nc2ccccc21 (centres undefined) | 94% (inactive) |
| CCCn1c2ccccc2c2cnn(CC(=O)N3CCC(C)CC3)c(=O)c21 | 76% (inactive) |
| Cc1ccc(-n2nc3c(N4CCC(C(=O)NC5CCCCC5)CC4)nnc(C)c3c2C)cc1 | 81% (inactive) |
| Cc1nc(SCC(=O)Nc2ccc(C)c(Cl)c2)cc(-c2ccccc2)n1 | 46% (inactive) |
| Cc1ccc(Cn2cc(S(=O)(=O)c3ccc(Cl)cc3)c(=O)c3cc4c(cc32)OCO4)cc1 | 77% (inactive) |
| COc1ccc(-n2c(SCCC(C)C)nc3sc4c(c3c2=O)CC(C(C)C)OC4)cc1 (centres undefined) | 30% (active) |
| CC(=O)c1c(C)oc2c1cc(NS(=O)(=O)c1ccc(C(C)(C)C)cc1)c1ccccc12 | 64% (inactive) |
| CCOC(=O)N1CCC(NC(=O)c2ccc3c(c2)N(Cc2cc(C)ccc2C)C(=O)c2ccccc2S3=O)CC1 (centres undefined) | 42% (active) |
| CC(C)Oc1cccc(C(=O)Nc2ccc(-c3nc4cc(Cl)cc(Cl)c4o3)cc2)c1 | 55% (inactive) |

| Compound | survival |
| --- | --- |
| CCc1ccccc1Nc1cc(C(=O)NCc2ccc(C)cc2)c2ccccc2n1 | 69% (inactive) |
| COC(=O)CN1C(=O)CSc2ccc(S(=O)(=O)Nc3c(C)cc(C)cc3C)cc21 | 101% (inactive) |
| Cc1ccccc1-c1ccnc2c(-c3ccc(F)cc3)c(C)nn12 | 6% (active) |
| c1ccc(OCCn2c(COc3ccccc3)nc3ccccc32)cc1 | 0% (active) |
| COC(=O)c1cc2oc3ccccc3c2n1Cc1ccc(C)cc1 | 93% (inactive) |
| CC(Oc1ccc(F)cc1)C(=O)Nc1cc(-c2ccc(F)c(F)c2)no1 (centres undefined) | 59% (inactive) |
| CCN(C(=O)c1oc2ccc(S(=O)(=O)N3CCCCCC3)cc2c1C)c1ccccc1 | 124% (inactive) |
| CCOC(=O)c1ccc(CSc2nnc3cc(C)c4ccccc4n23)cc1 | 95% (inactive) |
| Cc1cc(Cl)ccc1NC(=O)CCCn1nc(C)c2c(C)n(-c3ccccc3)nc2c1=O | 112% (inactive) |
| Cn1c(=O)n(C)c2cc(NS(=O)(=O)c3ccc(F)cc3)c(NCc3ccccc3)cc21 | 68% (inactive) |
| CNC(=O)c1ccc(NC(=O)COc2ccc(-c3nn(C)c(=O)c4ccccc34)cc2)cc1 | 62% (active) |
| CC(NC(=O)Nc1ccccc1C(F)(F)F)c1c(-n2cccc2)sc2c1CCCC2 (centres undefined) | 104% (inactive) |
| Cc1cc(C)cc(NC(=O)CCc2c(C)nc3c(c2C)c(=O)n(C)c(=O)n3C)c1 | 64% (inactive) |
| Cc1ccc([C@H]2Nc3ccc(S(=O)(=O)Nc4cccc(Cl)c4C)cc3[C@H]3C=CC[C@H]32)cc1 | 50% (inactive) |
| COc1ccccc1C(=O)Nc1nc2nc(C)c(Cc3ccccc3)c(=O)n2[nH]1 | 111% (inactive) |
| CCc1ccc2nc(SCC(=O)N3CC(=O)Nc4ccccc43)c(C#N)cc2c1 | 107% (inactive) |
| CC(C)c1nc2ccccn2c1NC1CCCCC1 | 102% (inactive) |
| CCOc1ccc(NC(=O)Cc2c[nH]c3ccccc23)cc1 | 80% (inactive) |
| COc1ccccc1CNC(=O)CCC(=O)N1CC(C)Sc2ccccc21 (centres undefined) | 111% (inactive) |
| COc1cccc(C2C=C(c3ccc(C)cc3)Nc3c(C(=O)Nc4ccc(F)cc4)cnn32)c1OC (centres undefined) | 0% (active) |
